Screening data: PubChem, National Center for Advancing Translational Sciences (NCATS)
Many of the other results were omitted from the sample, so hits are more common in it than they were.
Cycloheximide cs: affects cycloheximide protein synthesis inhibition readout, counter-screen. 300,000 tested, 12% active. max response, %. AID 2314. cell reporter, cycloheximide protein synthesis inhibition counterscreen; in the data active = max response mostly above about 13%, no sharp cut-off; inactive = mostly below about 14%; also: read at 38.3 µM for the half of the compounds with a filed dose; 0% is about no effect
Lassa entry inh: blocks Lassa virus binding to or entry into cells. Potency, µM (top dose mostly 37.9 µM), inactives show top-dose activity change, negative = inhibition, usual class: inhibitors. AID 540256. 300,000 tested, 1.2% active. Lassa virus pseudotype entry inhibition, cell reporter; calls by dose curve; tested in HEK293 cells; also: potency is read from the fitted curve at half-maximal effect; % is scaled to controls: 0 for no effect and ±100 for the full control effect; nearly all actives have a fitted effect of over 50% in size
MARV entry inh: inhibitors of Marburg virus binding or cell entry | Marburg virus pseudotyped entry inhibition, cell reporter | Potency, µM (highest dose often 37.8 µM), for inactives: at the highest dose activity change, negative = inhibition, usual class: inhibitors | 300,000 tested, 1.8% active; calls by dose curve; tested in HEK293 cells; also: potency is read from the fitted curve at half-maximal effect; % is scaled to controls: 0 for no effect and ±100 for the full control effect
Shiga toxin inh: Shiga toxin inhibition; Vero cells, Shiga toxin protein synthesis inhibition reporter; inhibition, % at 38.7 µM; 290,000 tested, 9.2% active; AID 2315; in the data active = inhibition mostly above about 28%, no sharp cut-off; inactive = mostly below about 43%; also: 0% is about no effect
VACV Venus inh: inhibitors of vaccinia virus (Venus reporter); AID 720580; Potency, µM (highest dose often 36.5 µM), for inactives: at the highest dose activity change, negative = inhibition, actives largely listed as inhibitors; Vaccinia virus Venus reporter expression, fluorescence; 330,000 tested, 0.46% active; calls by dose curve; tested in A549 cells; also: potency is read from the fitted curve at half-maximal effect; % is scaled to controls: 0 for no effect and ±100 for the full control effect; nearly all actives have a fitted effect of over 30% in size
Vaccinia mCherry: inhibitors of vaccinia virus infection (mCherry reporter signal); Vaccinia virus mCherry reporter infection, fluorescence; Potency, µM (top dose mostly 36.5 µM), for inactives: at the highest dose activity change, negative = inhibition, hits mostly inhibitors; 310,000 tested, 0.63% active; AID 720579; calls by dose curve; tested in A549 cells; also: potency is read from the fitted curve at half-maximal effect; % is scaled to controls: 0 for no effect and ±100 for the full control effect; nearly all actives have a fitted effect of over 35% in size
* hit, by the source's call; i = inactive; u = inconclusive; x = not tested or not shown; [ ] = remark or other dose.

SMILES | Cycloheximide cs | Lassa entry inh | MARV entry inh | Shiga toxin inh | VACV Venus inh | Vaccinia mCherry
CCN1CCN(Cc2ccc(NC(=O)c3ccc(C)c(NC(=O)c4nccnc4N)c3)cc2C(F)(F)F)CC1 | -14 | x | x | -16 | u | u
O=C(c1cccc(C(=O)N2CCN(Cc3ccccc3)CC2)c1)N1CCN(Cc2ccccc2)CC1 | -2 | u | -27% | 1 | -27% | x
O=C(Nc1cccc(-c2cn3ccccc3n2)c1)c1ccccc1 | 34* | -1% | u | 57* | -12% | -11%
O=C(CSc1nnc(-c2ccccc2O)o1)N1CCc2ccccc2C1 | -2 | -5% | 16% | -7 | x | x
COc1ccc2nc(SCC(=O)Nc3cc(OC)c(OC)cc3C(=O)O)c(C)cc2c1 | 6 | 5% | u | 14 | -20% | -6%
COc1ccc(-n2c(=O)c3ccc(C(=O)NCc4ccc(C)cc4)cc3n(CC(=O)Nc3ccc(F)cc3)c2=O)cc1 | x | 1%[46.1 µM] | u | x | -9% | -9%
CC12C=C(/C=C/c3ccc(Br)cc3)C(C)(C1)C(c1ccc(Br)cc1)CC2=O (stereo not given) | x | x | -26%[14.2 µM] | x | x | x
CCc1nc2c(OCc3ccc(OC(F)F)cc3)cccn2c1N(C)C(=O)c1cccs1 | x | x | x | x | -20% | u
Cc1ccc(C(=O)Nc2ccccc2C(=O)NCc2ccco2)cc1S(=O)(=O)N1CCCCC1 | 31* | -25% | u | 52* | -26% | -12%
COc1ccc(C2Nc3ccccc3C(=O)N2c2ccc(F)cc2)cc1COc1ccc(NC(C)=O)cc1 (stereo not given) | x | x | x | x | -6% | -19%
CCCCNC(=S)N/N=C/c1ccccc1F | 16* | -9% | u | 19 | -23% | i
O=C(Nc1ccc(Cl)cc1)ON=C1CCCC1 | 40* | -12% | u | 56* | -18% | -12%
CCC(Sc1nc2ccccc2c(=O)n1CCc1ccc(OC)c(OC)c1)C(=O)N(CC)CC (stereo not given) | x | u | x | x | -25% | -24%
COc1cc(OC)c(NC(=O)CCCn2nc(C)c3c(C)n(-c4ccccc4)nc3c2=O)cc1Cl | x | 6%[46.1 µM] | x | x | -7% | -8%
Cc1ccc(S(=O)(=O)N2CCC(=O)N(CCOCc3ccc(C(F)(F)F)cc3)CC2)cc1 | 7 | u | 16µM* | -2 | u | u
O=C(N/N=C/c1ccccc1C(=O)O)c1ccccc1Br | 7 | 21% | 5%[46.1 µM] | 38 | 0% | 0%
Cc1ccccc1-c1ccc(/C=C2/SC(N3CCOCC3)=NC2=O)o1 | -2 | 13µM* | u | 13 | -26% | -24%
Oc1ccccc1-c1nc(/C=C/c2ccc(F)cc2)nn1-c1ccccc1 | x | 15%[46.1 µM] | 17%[46.1 µM] | x | -2% | -6%
O=C(c1ccccc1)c1ccc(OCC(O)CN2CCOCC2)cc1 (stereo not given) | x | -1% | -7%[46.1 µM] | x | -16% | -1%
COc1cccc(OCc2cc(C(=O)N3CCN(C(C)=O)CC3)no2)c1 | 60* | x | x | 104* | x | x
CCN(CC)c1ccc(C(=O)OCC(=O)Nc2ncccn2)cc1 | x | -1%[46.1 µM] | u | x | -2% | -14%
CCNS(=O)(=O)c1ccc(NC(=O)CC(C)c2ccccc2)cc1 (stereo not given) | -5 | u | 1% | -1 | -18% | -5%
CC1CN(CCC(=O)NC(c2cccnc2)C(F)(F)F)Cc2cc(Cl)ccc2O1 (stereo not given) | x | x | x | x | -10% | -10%
COc1ccccc1-c1noc(-c2ccccc2C(=O)NCc2ccco2)n1 | 14* | -12%[46.1 µM] | u | 30 | -6% | -15%
Cc1cc(C(=O)N/N=C/c2cc(Br)c(Br)o2)n[nH]1 | 23* | 11%[46.1 µM] | u | 80* | 14% | -11%
SMILES | Cycloheximide cs | Lassa entry inh | MARV entry inh | Shiga toxin inh | VACV Venus inh | Vaccinia mCherry
CCOC(=O)c1sc(NC(=O)c2ccncc2)c(C#N)c1C | -1 | 17% | u | -1 | -8% | -19%
CC(C)c1ccc(NC(=O)Nc2nc(C(N)COCc3ccccc3)cs2)cc1 (stereo not given) | x | x | x | x | 11µM* | u
Cn1cnnc1SCC(=O)Nc1ccc(OCc2ccccc2)cc1 | 48* | 8% | 15%[46.1 µM] | 90* | 6% | -6%
Cn1c(CCc2ccc(N)cc2)nc2ccccc21 | 32* | x | x | 60 | x | x
CCSc1nnc2c(n1)OC(C)(C)Nc1ccccc1-2 | 34* | u | 12% | 65* | -17% | u
COc1cccc2[nH]c(=O)c(-c3ccccc3)cc12 | 61* | x | x | 120* | x | x
COC(=O)c1ccc(CN2C(=O)[C@@]3(CC(C)=CC[C@@H](COc4ccccc4)O3)c3c(Br)cccc32)cc1 | x | 7%[14.3 µM] | -28%[14.2 µM] | x | x | x
O=c1cc(Nc2ccc3c(c2)OCCO3)[nH]c(=O)n1Cc1ccc(F)cc1 | 29* | 10% | 8% | 49* | -2% | -4%
COc1ccc(/C=C/C(=O)Nc2cccc(F)c2)cc1S(=O)(=O)N1CCOCC1 | 28* | 5.6µM* | u | 52 | u | -27%
CC(C)c1ccc(NC(=O)C(c2ccccc2)N2CCN(C(=O)c3ccco3)CC2)cc1 (stereo not given) | 55* | 15% | -22%[46.1 µM] | 125* | u | i
Cc1occc1C(=O)N/N=C/c1cnn(C)c1C | 33* | 1% | 13% | 62* | x | x
O=C(CC(=O)c1ccccc1)Nc1ccccc1C(F)(F)F | 32* | -26%[46.1 µM] | u | 30 | -7% | -9%
CCc1nc(SCc2nc3ccccc3[nH]2)c2oc3ccccc3c2n1 | 14* | -8% | u | 8 | x | x
O=c1c2ccccc2nc(COc2ccccc2)n1/N=C/c1cn[nH]c1-c1ccccc1 | 1 | u | u | 44* | u | u
CCOc1ccc(CCNC(=O)c2cc3sc(Cl)cc3n2C)cc1OCC | 19 | 3% | u | 26 | -8% | -6%
COc1cc(OC)c(OC)cc1CN1CCCC(c2[nH]ncc2-c2cccc(C(F)(F)F)c2)C1 (stereo not given) | x | x | x | x | -16% | -20%
Fc1ccc(F)c(C2=NNC(=NCC3CCCO3)SC2)c1 (stereo not given) | 33* | x | x | 131* | x | x
CSc1nc2ncc(-c3ccsc3)c(N)n2n1 | 49* | 30% | 5%[46.1 µM] | 62* | 2% | -7%
COc1cccc(OCc2cc(C(=O)N(C)C3CCCCC3)no2)c1 | x | x | x | x | -22% | -17%
Cc1cc(C)c2c(N)c(C(=O)N3CCN(c4ncccn4)CC3)sc2n1 | 31* | 1% | u | 53 | -37% | x
Cc1oc(-c2cccc(Cl)c2)nc1CN1CCC(C(=O)N2CCN(c3ccccc3F)CC2)CC1 | -1 | x | x | 5 | 16µM* | u
COc1ccc(CNC(=O)c2cc3c(s2)-c2c(C)cccc2OC3)cc1 | x | x | 3%[46.1 µM] | x | u | u
Cc1ccc(NC(=O)Cn2nc(C)n3cccc3c2=O)c(C)c1 | x | 12%[46.1 µM] | u | x | -6%[7.34 µM] | -10%[7.34 µM]
COc1ccc(O)c(-c2cc(-c3ccc(F)cc3)n[nH]2)c1 | 50* | 0%[46.1 µM] | u | 116* | u | u
CC(C)c1ccc(/C=C(\c2nc3ccccc3[nH]2)S(=O)(=O)c2ccccc2)cc1 | 18* | u | u | 23 | 10µM* | 8.9µM*
SMILES | Cycloheximide cs | Lassa entry inh | MARV entry inh | Shiga toxin inh | VACV Venus inh | Vaccinia mCherry
COc1cc(CNCc2ccccn2)ccc1OCc1ccc(Cl)c(Cl)c1 | 20* | u | u | 64* | -17% | -18%
COc1cc(/C=C(\C#N)c2nc3ccccc3c(=O)[nH]2)cc(OC)c1OC | x | 1%[46.1 µM] | x | x | 10% | 1%
Cc1ccc(S(=O)(=O)NN2C(=O)c3ccccc3NC2c2ccccn2)cc1 (stereo not given) | -6 | u | 7.9µM* | 34 | -7% | -4%
CCc1cccc(CC)c1NC(=O)C1CCC(CNS(=O)(=O)c2cccc3nsnc23)CC1 (stereo not given) | x | -8%[46.1 µM] | -20%[46.1 µM] | x | 0% | -19%
CCC(=O)Nc1sc2c(c1C(N)=O)CCN(Cc1ccccc1)C2 | 13* | x | x | 24* | -15% | -24%
COc1cc(C(=O)Nc2ccc(NC(=O)c3ccc(C(C)(C)C)cc3)cc2)cc(OC)c1OC | x | u | x | x | -20% | i
COc1cccc(CN2C(=O)C(C)N(C(=O)c3ccccc3)c3ccccc32)c1 (stereo not given) | 0 | u | 10µM* | 5 | -25% | -24%
O=C(/C=C/c1ccc(N2CCCCC2)c([N+](=O)[O-])c1)c1ccc(O)cc1 | 47* | -62%[46.1 µM] | u | 55* | -17% | u
